# Potency and affinity values are given separately. Values without a mark were called inactive.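 The calls were made as follows: active = a dose-response curve fit returns a half-maximal inhibitory concentration, extrapolated values included; inactive = the fit returns no such concentration.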
# Biological target: HMG-CoA reductase [Enterococcus faecalis] (UniProt Q9FD70)
# Test: class II HMG-CoA reductase inhibition potency – biochemical, Enterococcus faecalis, confirmation (AID 1233);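 also: 0% = full reaction carrier wells and 100% = background wells lacking mevalonate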
# Conditions: purified E. faecalis HMGR, NADPH absorbance 340 nm kinetics; series mostly up to 100 µM; inhibition: at the top concentration
row,SMILES,inhibition [%]
1,COc1ccc(C[C@H]2COC(=O)[C@@H]2Cc2ccc(OC3OC(CO)C(O)C(O)C3O)c(OC)c2)cc1OC (some centres undefined),-5.86
2,CCc1ccc(NC(=O)CSCc2ccc(C(=O)O)cc2)cc1,-6.21
3,CCn1c(SCC(=O)N/N=C/c2ccc(C)o2)nnc1-c1ccccc1,-0.02
4,CO/N=C/c1ccc(N2CCCC2)c([N+](=O)[O-])c1,-0.65
5,Cc1cc(N2C(=O)C(O)=C(C(=O)c3ccco3)C2c2cccnc2)no1 (centres undefined),-1.8
6,CC(C)(C)C(=O)N1CCC[C@H]1C(O)(c1ccccc1)c1ccccc1,-3.19
7,CCOc1cc(N2CCOCC2)c(OCC)cc1NC(=O)CC12CC3CC(CC(C3)C1)C2,-4
8,COC(c1ccccc1)c1nnc(CCC(=O)NCCC(C)C)o1 (centres undefined),-0.95
9,CC1CCCN(C(=O)C2CCN(CC(C)c3ccccc3)CC2)C1 (centres undefined),-5.44
10,O=C(/C=C/c1cccs1)c1ccc(NC(=O)c2ccccc2F)cc1,-12.2
11,COc1ccc(C(=O)C(C)OC(=O)c2cccc(S(=O)(=O)Nc3cc(Cl)c(OC)cc3OC)c2)cc1 (centres undefined),-1.47
12,CCCS(=O)(=O)N1CCN(C(=O)c2ccc(-c3ccccc3)cc2)CC1,-1.69
13,COCC(C)NC(=O)CSc1nc(-c2ccccc2)c(-c2ccccc2)o1 (centres undefined),-5.68
14,COC(=O)c1ccc(C(NC(=O)OCc2ccccc2)/C(C)=C/[C@@H](C)C(=O)NCc2ccc(-c3ccccc3)cc2)cc1 (some centres undefined),-5.32
15,CC(C)(C)OC(=O)N1CCC[C@H]1c1nnc(SCc2ccccc2F)o1,-1.4
16,O=C(O)c1cc(N/N=C/C(Cl)=C/c2ccccc2)ccc1Cl,0.35
17,COc1ccc(Nc2nc3c(C)cccn3c(=O)c2C=NCc2ccccc2)cc1,-3.33
18,N#Cc1nc(COc2ccc(-c3ccccc3)cc2)oc1NCCCN1CCOCC1,-2.74
19,C=CCn1c(C)c(C(C)=O)c(N2CCCC2)nc1=S,0.13

# — PubChem BioAssay AID1233 (SRMLSC, 2008)
